Structures are written as SMILES. Active and inactive are the calls of the source. The call rests on the fitted dose curve; in most records, active means well fitted curve in the direction sought with a large enough effect; inconclusive means small, poorly fitted or top-dose-only effect, or another doubt; inactive means no such curve, though single readings can be large or run the other way.

For this experiment, the target named is Alpha-galactosidase (Coffea arabica) (UniProt Q42656). The experiment can be described thus: Counterscreen for Glucocerebrosidase Inhibitors: qHTS Assay for Coffee Bean alpha-Galactosidase at pH 4.5 (AID 957). The settings on record: purified coffee bean alpha-galactosidase, fluorogenic substrate; series mostly up to 76.9 µM. The gist of the method: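 Quantitative HTS of compounds (0.7 nM to 77 uM) against coffee bean alpha-galactosidase at pH 4.5, measuring 4-methylumbelliferone fluorescence released from 80 uM substrate.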
Alpha-galactosidase (Coffea arabica), sequence (Q42656 whole entry, looked up): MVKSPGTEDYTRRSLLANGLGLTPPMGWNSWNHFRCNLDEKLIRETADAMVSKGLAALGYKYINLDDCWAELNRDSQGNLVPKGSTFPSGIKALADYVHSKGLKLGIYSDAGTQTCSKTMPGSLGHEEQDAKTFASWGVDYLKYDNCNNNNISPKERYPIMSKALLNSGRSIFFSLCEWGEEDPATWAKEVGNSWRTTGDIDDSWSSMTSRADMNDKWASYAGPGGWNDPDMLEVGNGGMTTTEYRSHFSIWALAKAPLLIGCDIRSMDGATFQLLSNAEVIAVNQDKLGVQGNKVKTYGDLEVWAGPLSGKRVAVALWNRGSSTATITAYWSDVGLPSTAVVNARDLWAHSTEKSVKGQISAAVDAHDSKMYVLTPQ
Turning to `O=S1(=O)N(CCN2CC=C(c3c[nH]c4cc(F)ccc34)CC2)c2cccc3c2N1CCC3`, the result was inactive.

Turning to `Cc1sc2ccccc2c1CC1=NCCN1`, the molecule was called inactive. `C[N+](C)(C)CCOC(=O)CBr`: the outcome was inactive. In the case of `CCCN(CCC)[C@H]1CCc2c(F)ccc(O)c2C1` it was “inactive”; in that of `NCCc1c[nH]c2ccc(C(N)=O)cc12`, “inactive”. With `C[N+]1(C)[C@@H]2CC[C@H]1CC(OC(=O)c1c[nH]c3ccccc13)C2` (stereo partly drawn), the molecule was called inactive. In the case of `Nc1ccc(CCN2CCN(c3cccc(C(F)(F)F)c3)CC2)cc1` it was “inactive”; in that of `c1ccc2cc(CC3=NCCN3)ccc2c1`, “inactive”.

The values are drawn from PubChem BioAssay (NCATS).
